Consider 26 compounds from PubChem BioAssay (EPA / NIEHS).

Calls of active or inactive are those of the source. The calls were made as follows: active = hit-call score of the fitted dose curve at least 0.9, where 1 is the maximum; inactive = score below 0.9.

A short description of experiment [1]: ATG_GLI_CIS: Attagene CIS-FACTORIAL HepG2 Assay for human Zinc Finger Protein GLI1 (AID 2282945). To be noted: HepG2, Attagene cis-factorial reporter mRNA, GLI element; actives raise or lower the signal. Summed up: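 Transiently transfected HepG2 cells report endogenous transcription factor activity via cis-element-driven reporter units. After 24 h compound exposure, reporter mRNA was measured by RT-PCR with capillary electrophoresis; bidirectional fitting against DMSO baseline.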

Experiment [2] has as its target Bile acid receptor (Homo sapiens) (UniProt Q96RI1). Description: ATG_IR1_CIS: Attagene CIS-FACTORIAL HepG2 Assay for human Nuclear Receptor Subfamily 1 Group H Member 4 (NR1H4), IR1 submotif (AID 2282946). The note with it: IR1 reporter transcription, actives raise or lower the signal. Summed up: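 Fluorescence of capillary-separated, HpaI-digested RT-PCR reporter products gave IR1-element mRNA induction in HepG2 cells 24 h after dosing. Endogenous transcription factors drove the cis-regulated reporters; activity was fitted bidirectionally against DMSO.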

Experiment [3] is described as follows: ATG_GRE_CIS: Attagene CIS-FACTORIAL HepG2 Assay for human Glucocorticoid Response Elements (GRE) (AID 2282947). To be noted: HepG2 GRE cis-reporter, Attagene multiplex mRNA; actives raise or lower the signal. Summed up:
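Fluorescence intensity of reporter-specific cDNA fragments, separated by capillary electrophoresis, provides the signal. Constructs carry cis-regulating promoters in transiently transfected HepG2 liver cells; 24 h incubation; fitting is bidirectional against DMSO.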

Experiment [4] can be described thus: ATG_ISRE_CIS: Attagene CIS-FACTORIAL HepG2 Assay for human Interferon Regulatory Factor 1 (IRF1) binding to an Interferon-Stimulated Response Element (ISRE) (AID 2282948). To be noted: HepG2 ISRE cis-reporter (Attagene), mRNA transcription readout; actives raise or lower the signal. Summed up: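 Read-out: fluorescent RT-PCR products resolved by capillary electrophoresis, reporting endogenous transcription factor activity via ISRE-driven reporter mRNA in transfected HepG2 cells dosed for 24 h; gain or loss fitted relative to DMSO.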

A short description of experiment [5]: ATG_M_32_CIS: Attagene CIS-FACTORIAL HepG2 Assay for M32 Transcription Factor (Internal Marker) (AID 2282949).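 Also: background control marker of the multiplexed CIS panel rather than a real target.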 The note with it: HepG2 Attagene cis-factorial M32 reporter, mRNA; actives raise or lower the signal. In outline:
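HepG2 transfectants (cis-regulated reporter transcription units) dosed 24 h. Reporter mRNA by RT-PCR plus CE, analysed as gain or loss relative to DMSO.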

Experiment [6] in a line: ATG_M_06_CIS: Attagene CIS-FACTORIAL HepG2 Assay for M06 Transcription Factor (Internal Marker) (AID 2282950). The note with it: HepG2 Attagene CIS-FACTORIAL M06 internal marker reporter; actives raise or lower the signal. Summed up: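 Fluorescence-labelled RT-PCR products from cis-promoter reporter units, cut with HpaI and resolved by capillary electrophoresis, give the signal. Cells are human HepG2, dosed for 24 h. Serves as background control, fitted relative to DMSO.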

The target of experiment [7] is Hypoxia-inducible factor 1-alpha (Homo sapiens) (UniProt Q16665). Kind of experiment: ATG_HIF1a_CIS: Attagene CIS-FACTORIAL HepG2 Assay for human Hypoxia Inducible Factor 1 (HIF1A) (AID 2282951). The note with it: HepG2 Attagene cis-factorial HIF1a reporter transcription; actives raise or lower the signal. Summed up: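 Activity is fitted in both directions relative to DMSO. Reporter transcripts are read by RT-PCR, fluorescent primer extension and capillary electrophoresis after 24 h chemical treatment. The cells are HepG2 carrying transiently transfected cis-element-driven reporter units responding to endogenous factors.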

The target of experiment [8] is Hepatocyte nuclear factor 6 (Homo sapiens) (UniProt Q9UBC0). Kind of experiment: ATG_HNF6_CIS: Attagene CIS-FACTORIAL HepG2 Assay for human Hepatocyte Nuclear Factor 6 (HNF6) (AID 2282952). The note with it: HepG2 Attagene cis-factorial HNF6 reporter transcription; actives raise or lower the signal. Summed up: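 First, HepG2 cells were transfected with the multiplexed cis reporter library and dosed with chemical for 24 h. Next, RNA was reverse-transcribed, PCR-amplified and fluorescently labelled. Finally, HpaI-digested fragments were read by capillary electrophoresis.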

Experiment [9] deals with Heat shock factor protein 1 (Homo sapiens) (UniProt Q00613). Kind of experiment: ATG_HSE_CIS: Attagene CIS-FACTORIAL HepG2 Assay for human Heat Shock Transcription Factor 1 (HSE) (AID 2282953). To be noted: HepG2 HSE cis-reporter, Attagene RNA transcription; actives raise or lower the signal. In outline:
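After a 24 h incubation with test chemical, transfected HepG2 cells were harvested for RNA; reporter transcripts were measured by RT-PCR and capillary electrophoresis. Values reflect gain or loss of signal relative to DMSO.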

The nature of experiment [10]: ATG_MRE_CIS: Attagene CIS-FACTORIAL HepG2 Assay for human Metal Responsive Element (MRE) (AID 2282954). The note with it: HepG2 MRE cis-reporter transcription, Attagene multiplex; actives raise or lower the signal. Summed up: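 Measured here is mRNA induction from an MRE cis-element reporter in HepG2 after 24 h, quantified by fluorescence of labelled RT-PCR products on capillary electrophoresis; gain- and loss-of-signal fits use DMSO as baseline.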

By AC50 is commonly meant the midpoint of the concentration-response curve, whichever way the signal moves.

Chain of Bile acid receptor (Homo sapiens) (Q96RI1 whole entry, looked up): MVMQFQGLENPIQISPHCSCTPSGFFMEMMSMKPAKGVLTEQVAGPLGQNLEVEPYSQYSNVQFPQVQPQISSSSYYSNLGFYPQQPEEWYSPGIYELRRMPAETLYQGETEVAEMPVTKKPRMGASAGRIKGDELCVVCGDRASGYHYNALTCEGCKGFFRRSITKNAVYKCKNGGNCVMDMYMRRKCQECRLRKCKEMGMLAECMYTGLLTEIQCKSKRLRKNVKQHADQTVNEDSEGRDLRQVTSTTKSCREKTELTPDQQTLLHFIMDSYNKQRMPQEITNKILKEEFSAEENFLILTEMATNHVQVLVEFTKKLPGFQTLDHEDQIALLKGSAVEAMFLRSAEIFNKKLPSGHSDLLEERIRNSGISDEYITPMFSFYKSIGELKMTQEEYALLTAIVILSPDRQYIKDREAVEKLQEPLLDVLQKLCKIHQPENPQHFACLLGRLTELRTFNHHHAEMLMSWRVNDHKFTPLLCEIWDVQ
Chain of Hepatocyte nuclear factor 6 (Homo sapiens) (Q9UBC0 whole entry, looked up, the tested form may be a part): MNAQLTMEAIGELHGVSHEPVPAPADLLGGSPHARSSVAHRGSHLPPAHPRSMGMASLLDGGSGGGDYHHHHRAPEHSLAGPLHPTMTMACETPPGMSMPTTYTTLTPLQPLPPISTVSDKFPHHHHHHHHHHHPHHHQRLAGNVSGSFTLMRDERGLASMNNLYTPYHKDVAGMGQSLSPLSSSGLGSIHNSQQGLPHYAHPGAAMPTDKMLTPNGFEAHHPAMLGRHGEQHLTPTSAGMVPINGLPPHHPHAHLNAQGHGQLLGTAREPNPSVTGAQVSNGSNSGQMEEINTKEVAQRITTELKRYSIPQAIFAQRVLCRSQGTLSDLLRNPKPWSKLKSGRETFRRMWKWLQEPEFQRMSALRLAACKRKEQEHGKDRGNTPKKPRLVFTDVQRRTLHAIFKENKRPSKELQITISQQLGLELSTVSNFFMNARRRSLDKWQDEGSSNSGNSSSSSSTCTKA
Chain of Heat shock factor protein 1 (Homo sapiens) (Q00613 whole entry, looked up): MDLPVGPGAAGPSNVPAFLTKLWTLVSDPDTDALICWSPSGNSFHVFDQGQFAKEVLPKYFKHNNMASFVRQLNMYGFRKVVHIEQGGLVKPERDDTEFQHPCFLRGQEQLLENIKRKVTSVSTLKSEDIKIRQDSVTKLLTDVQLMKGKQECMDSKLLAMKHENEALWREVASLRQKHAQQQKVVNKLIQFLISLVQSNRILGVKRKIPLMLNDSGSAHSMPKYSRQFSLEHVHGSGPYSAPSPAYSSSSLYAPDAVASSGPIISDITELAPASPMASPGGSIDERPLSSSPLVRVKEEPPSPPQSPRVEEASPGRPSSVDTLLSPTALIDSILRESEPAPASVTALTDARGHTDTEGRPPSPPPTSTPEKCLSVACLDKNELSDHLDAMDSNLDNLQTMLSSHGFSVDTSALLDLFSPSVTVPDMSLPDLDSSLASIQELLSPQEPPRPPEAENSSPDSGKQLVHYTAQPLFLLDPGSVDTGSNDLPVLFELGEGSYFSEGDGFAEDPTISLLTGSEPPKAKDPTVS
Chain of Hypoxia-inducible factor 1-alpha (Homo sapiens) (Q16665 whole entry, looked up): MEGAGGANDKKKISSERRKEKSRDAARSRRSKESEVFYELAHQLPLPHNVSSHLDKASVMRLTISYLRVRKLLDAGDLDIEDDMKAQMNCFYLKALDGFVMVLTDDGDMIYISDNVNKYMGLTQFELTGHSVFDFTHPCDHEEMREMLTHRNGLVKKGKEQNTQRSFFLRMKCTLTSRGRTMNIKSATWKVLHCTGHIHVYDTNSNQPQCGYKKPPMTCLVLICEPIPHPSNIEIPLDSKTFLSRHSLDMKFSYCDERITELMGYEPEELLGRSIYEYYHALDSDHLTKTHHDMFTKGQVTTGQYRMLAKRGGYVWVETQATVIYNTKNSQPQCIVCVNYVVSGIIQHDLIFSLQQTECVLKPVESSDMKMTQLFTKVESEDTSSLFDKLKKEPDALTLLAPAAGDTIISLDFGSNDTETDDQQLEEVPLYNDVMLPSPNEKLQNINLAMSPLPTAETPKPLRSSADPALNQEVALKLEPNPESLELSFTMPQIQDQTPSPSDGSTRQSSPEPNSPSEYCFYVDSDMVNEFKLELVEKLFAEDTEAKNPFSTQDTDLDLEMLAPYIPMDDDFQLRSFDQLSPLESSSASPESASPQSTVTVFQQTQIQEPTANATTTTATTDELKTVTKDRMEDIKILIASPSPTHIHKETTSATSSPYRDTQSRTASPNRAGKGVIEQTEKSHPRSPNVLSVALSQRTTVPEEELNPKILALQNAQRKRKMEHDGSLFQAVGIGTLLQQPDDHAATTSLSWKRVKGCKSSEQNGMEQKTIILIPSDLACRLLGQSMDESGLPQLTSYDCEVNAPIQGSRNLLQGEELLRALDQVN

Take `CCN(CC)c1cccc(C)c1`: the result in [1], in [2], in experiment [3], in experiment [4], in [5] and in [6] was inactive. Moreover, the call in experiment [7], in [8], in experiment [9] and in experiment [10] was inactive.

For `CCCCCCCCCCCCCCCCCCOS(=O)(=O)O`, the outcome in experiment [1], in [3], in [4] and in [7] was inactive. The AC50 is 33.4 µM (active) in experiment [2]; 53 µM (active) in [5]; 54.7 µM (active) in experiment [6]; 19.5 µM (active) in [8]; 54 µM (active) in experiment [9].

As to `CCc1cccc(CC)c1`, the compound was called inactive in experiment [1], in [2], in [3], in experiment [4], in [5] and in experiment [6]. Further, the result in [7], in [8], in experiment [9] and in experiment [10] was inactive.

For `CCCCCCCCC(CO)CCCCCC` (centres undefined), the call in [1], in [2], in experiment [4], in [5], in experiment [6] and in experiment [7] was inactive. Moreover, in experiment [9], the compound was classed as inactive. In addition, the AC50 was 126 µM (active) in experiment [3], 172 µM (active) in [8] and 158 µM (active) in experiment [10].

For `Cn1cccc1`, the compound was classed as inactive in experiment [1], in experiment [2], in experiment [3], in experiment [4], in [5] and in [6]. Also, the compound was called inactive in [7], in experiment [8], in [9] and in experiment [10].

As for `CC(C)(C)C1CCC(=O)CC1`, the compound was classed as inactive in [1], in experiment [2], in experiment [3], in experiment [4], in [5] and in [6]. The compound was called inactive in experiment [7] and in [8]. Besides, the AC50 in experiment [9] was 156 µM (active).

Regarding `C/C=C/C=C/CCCCCCCO`, the figures for the AC50 in [1], in [2] and in [9] were 168 µM (active), 172 µM (active) and 168 µM (active), respectively. Besides, the result in experiment [3], in experiment [4], in [5], in [6], in [7] and in experiment [8] was inactive.

For `CC(C=O)c1ccccc1` (centres undefined), the outcome in [1], in experiment [2], in [3], in experiment [4], in [5] and in experiment [6] was inactive. Also, the outcome in experiment [7], in experiment [8], in [9] and in [10] was inactive.

With `Cc1cc(C)n(CO)n1`, the result in experiment [1], in experiment [2], in experiment [3], in [4], in experiment [5] and in experiment [6] was inactive. For the same compound, the outcome in experiment [7], in experiment [8], in experiment [9] and in experiment [10] was inactive.

Regarding `CCC(C)(O)CCCC(C)C` (centres undefined), the compound was classed as inactive in experiment [1], in experiment [2], in [3], in experiment [4], in experiment [5] and in experiment [6]. The result in experiment [7], in [8], in [9] and in experiment [10] was inactive.

Consider `COc1ccc(C(=O)/C(Br)=C\C(=O)O)cc1`, for which the compound was classed as inactive in experiment [1], in experiment [2], in [3], in [5], in experiment [6] and in experiment [8]. Also, the AC50 in experiment [4] is 57.2 µM (active); in experiment [7], 56.1 µM (active); in [9] it was 174 µM (active); in experiment [10] it was 55.5 µM (active).

Regarding `CCC(C)C(=O)OCCc1ccccc1` (centres undefined), the compound was called inactive in [1], in experiment [2], in experiment [3], in [4], in experiment [5] and in [6]. The compound was called inactive in [7], in experiment [8], in experiment [9] and in experiment [10].

For the compound `Cn1ccnc1`, the outcome in [1], in experiment [2], in experiment [3], in experiment [4], in [5] and in experiment [6] was inactive. The call in [8], in experiment [9] and in [10] was inactive.

As to `C=CC(=O)OCCCCCCOC(=O)C=C`, the call in experiment [1], in experiment [3], in experiment [5], in experiment [6], in experiment [7] and in experiment [8] was inactive. Also, the AC50 in experiment [2] was 42.5 µM (active); in [4] it was 75.3 µM (active); in experiment [9] it was 180 µM (active); in experiment [10] it was 52.4 µM (active).

With `CCC1COC(=O)O1` (centres undefined), the compound was classed as inactive in [1], in experiment [2], in [3], in [4], in [5] and in [6]. For the same compound, the compound was called inactive in experiment [7], in experiment [8], in [9] and in experiment [10].

As for `CCC1(C)C(=O)N(Cl)C(=O)N1Cl` (centres undefined), the result in experiment [1], in experiment [2], in experiment [3], in [5], in [7] and in experiment [8] was inactive. For the same compound, the AC50 is 49.4 µM (active) in [4], 52.1 µM (active) in experiment [9] and 61.4 µM (active) in experiment [10].

As to `Cc1ccc(C)c(OCCCC(C)(C)C(=O)O)c1`, the outcome in [1], in experiment [2], in experiment [4], in experiment [5], in [6] and in experiment [8] was inactive. Moreover, the call in experiment [9] was inactive.

Turning to `CC(C)=CCl`, the call in experiment [1], in experiment [2], in experiment [3], in experiment [4], in experiment [5] and in [7] was inactive. Moreover, the compound was classed as inactive in [8], in [9] and in [10].

On to `Cc1cc(C)c(C=O)c(C)c1`, for which the compound was called inactive in experiment [1], in [2], in experiment [3], in [5], in experiment [7] and in [8]. In addition, the call in experiment [9] and in experiment [10] was inactive.

In the case of `C=CCCCCCCCCOC(C)=O`, the call in [1], in experiment [2], in experiment [3], in experiment [5], in [6] and in experiment [7] was inactive. For the same compound, the compound was classed as inactive in [8], in experiment [9] and in experiment [10].

With `C=CCNCC=C`, the outcome in experiment [1], in experiment [2], in [3], in experiment [4], in experiment [5] and in [8] was inactive. Moreover, the call in experiment [9] and in experiment [10] was inactive. Moreover, the AC50 in experiment [7] was 28.3 µM (active).

Consider `CCN1CCCC1=O`, for which the outcome in experiment [1], in experiment [2], in experiment [3], in experiment [4], in experiment [5] and in [6] was inactive. For the same compound, the outcome in experiment [7], in experiment [8], in [9] and in experiment [10] was inactive.

Take `CC(C)=NNC(N)=S`: the call in experiment [1], in experiment [2], in [3], in experiment [4], in experiment [5] and in [6] was inactive. Further, the call in [8], in experiment [9] and in [10] was inactive. In [7], the AC50 is 9.14 µM (active).

`CCOC(=O)C1=NN(c2ccc(Cl)cc2Cl)C(C)(C(=O)OCC)C1` (centres undefined): the compound was called inactive in [1], in [2], in [3], in experiment [4], in experiment [5] and in experiment [6]. For the same compound, the outcome in experiment [7] and in experiment [8] was inactive. In addition, the concentration at half-maximal activity (AC50) in experiment [9] is 137 µM (active); in [10], 66.8 µM (active).

On to `CCOc1ccc(NC(N)=O)cc1`, for which the result in [1], in [2], in experiment [3], in experiment [5], in [6] and in experiment [7] was inactive. Also, the result in [8], in experiment [9] and in [10] was inactive.

With `COc1nccnc1CC(C)C`, the call in [1], in experiment [2], in experiment [3], in experiment [4], in experiment [5] and in experiment [7] was inactive. Moreover, the call in experiment [8] and in [9] was inactive.
